The panel holds about 83,000 compounds, 20% with a hit somewhere; the sample as a whole holds those more often.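 How to read the values: 0–100, growth inhibition (40 = 60% inhibited); 0, no net growth; -100 to 0, cell death (-40 = 40% of starting cells died; -100 = all dead).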 Values without a mark were called inactive. Activity calls are given as the source filed them.

This assay relates to HS 578T breast. The experiment in a line: NCI-60 one-dose screen, 48 h (100 = growth as untreated, 0 = no growth, -100 = all killed). The settings on record: 10 µM unless noted. As for the experimental part: Growth inhibition of the HS 578T human tumor cell line is measured as a screen for anti-cancer activity. Cells are grown in 96 well plates and exposed to the test compound for 48 hours. Compounds are tested at a single concentration, which is 10^-5 M for most compounds. The reported endpoint is percent growth (GI% or GIPRCNT), where numbers from 0 - 100% represent growth inhibition, and numbers from -100% - 0 represent cell death. For example, a value of 40 represents 60% growth inhibition. A value of 0 means no net growth occurred over the course of the experiment. A value of -40 indicates 40% of cells at the beginning of the experiment died by the end of the experiment. A value of -100 means all cells are dead at the end of the experiment.
NCI-60 Human Tumor Cell Lines Screen was performed using the standard one-dose NCI protocol, which is described in more detail at https://dtp.cancer.gov/discovery_development/nci-60/default.htm.
Compounds with GIPRCNT values below 10 were considered active. Activity score was based on GIPRCNT using the following formula: […]
Score is 0 for GIPRCNT values of 100 or above, 50 for GIPRCNT values of 0, and 100 for GIPRCNT values of -100.
Turning to `COc1cc(-c2nc3ccccc3[nH]2)ccc1OCc1nnc(-c2ccc(CC(C)C)cc2)o1`, the growth was 87.4%. The result for `NC(=NCCCC1(c2ccccc2)CCCC1)Nc1ccc(Cl)cc1` reads 65.4%; that for `CC(=O)c1cc2c(N)c(C(=O)Nc3cccc4ccccc34)sc2nc1C`, 38.2%. For `CCCc1cc(=O)n2c(C(=O)Nc3cccc(C(=O)OCC)c3)c(C(=O)Nc3ccc(F)cc3)sc2n1`, the growth is 14.3% [30 µM]. The result for `CCC(=O)c1ccc(Cl)s1` reads 103%. The result for `C=C1c2nc3ccccc3n2C=C(c2ccc(Cl)cc2)N1Cc1ccc(OC)cc1` reads 104%; that for `O=C1c2ccccc2C(=O)c2c1ccc1[nH]c(-c3cccs3)nc21`, 99.2%; that for `Oc1ccccc1-c1nnc(CNc2ccc(Cl)cc2)o1`, 57.6%. For `Cc1cn2c(/C=C3/C(=O)Nc4c3ccc3ccccc43)c(C(F)(F)F)nc2s1`, the growth is 16.5%.

In the case of `Cc1cc(C)nc(SC2=C(Nc3cc(Cl)ccc3O)C(=O)N(Cc3ccccc3)C2=O)n1`, the growth was 82.7% [30 µM]. Under `Cc1ncc(C(=O)Nc2ccc(CN3CCN(C)CC3)c(C(F)(F)F)c2)cc1C#Cc1cnc2cccnn12` stands -15.5% (active). Under `Oc1cccc2ccc(N/N=C/c3cc(CN4CCOCC4)c(O)c4ncccc34)nc12` stands 36.3%.

As for `O=C1NC(=S)NC(=O)C1CC(=O)n1c(-c2ccccc2)nc2ccccc21`, the growth was 98.9%. As to `CC(C)(O)c1cn(CCCCN2C(=O)C(=O)c3ccccc32)nn1`, the growth was 99.6%. Consider `COc1ccc(-c2cc(=O)c3c(OC)c4ccoc4cc3o2)cc1`, for which the growth was 120%. Under `O=C(C(=O)c1ccc2c(c1)OCO2)c1ccc2c(c1)OCO2` stands 96.3%. As to `C#CCOc1ccc2ncnc(Nc3cccc(CNC(=O)CCl)c3)c2c1`, the growth was 37.8% [8.25 µM]. The result for `C#Cc1cccc(NC(=O)c2ccccc2NC(=O)CCl)c1` reads 69.3% [8.25 µM]; that for `CCCOc1cc2ccccc2cc1C(=O)Nc1nc(NC)c2c(ccc3nccc32)[nH]1`, -56.3% (active). Under `COc1cc(/C=C/C(=O)c2ccc(O)c(CN3CCN(c4cc5c(cc4F)c(=O)c(C(=O)O)cn5C4CC4)CC3)c2)cc(OC)c1OC` stands 38.1%. The result for `Nc1ccn(-c2ccc(Br)cc2)c(=O)n1` reads 122%; that for `Cc1ccc(-c2onc3c(=O)[nH]nc(-c4ccccc4)c23)cc1`, 16.7%. Turning to `COc1ccc2c(c1)c(-c1nonc1-c1cn(C)c3ccccc13)cn2C`, the growth was 16.7%.

On to `CC(C)(C)c1cc(/C=N\NC(=O)/C=C/C=C/c2ccc3c(c2)OCO3)c(O)c(C(C)(C)C)c1`, for which the growth is 13.6%.

For the compound `O=CNc1ccc2c(c1)Cc1cccc(NC=O)c1-2`, the growth was 97.1%.

In the case of `O=C(N=Nc1c(O)[nH]c2ccc(Br)cc12)c1cc(-c2ccccc2)on1`, the growth was 99.1%. Under `COc1cc(-c2nc3cc(Cl)c(Cl)cc3[nH]2)ccc1OCC(=O)N=Nc1c(O)[nH]c2ccccc12` stands -47.9% (active); under `Cc1cc(N[C@@H]2CCC[C@H](Nc3ccnc4cc(Cl)ccc34)C2)nc(N2CCCCCC2)n1`, -46.8% (active). Take `COc1ccc2c(c1)CC/C(=C\c1cncc(Br)c1)C2=O`: the growth is 116%. As for `NCCNc1nc(Nc2ccc(-c3nc4ccccc4[nH]3)cc2)c2cn[nH]c2n1`, the growth was 41.8%. Consider `C=C1C(=O)O[C@H]2[C@H]1CC/C(COC(=O)NCc1ccc(OC)c(OC)c1)=C\CC[C@@]1(C)O[C@@H]21`, for which the growth was 86.2%. Under `COc1ccc(-n2nc(C)c3c(Nc4ccc(NC(=O)Nc5cc(C(F)(F)F)ccc5F)cc4)ncnc32)cc1` stands 28.4%; under `COc1cc(Nc2cc(C)nc(N3CCN(c4ccnc5cc(Cl)ccc45)CC3)n2)cc(OC)c1`, 18.2%; under `Cc1nn(-c2ccc(F)cc2)c2ncnc(Oc3ccc(NC(=O)Nc4ccc(Cl)c(C(F)(F)F)c4)cc3)c12`, 91%. As to `O=C(/C=C/c1ccc(C(F)(F)F)cc1)Nc1ccc(C=C2c3ccccc3C(=O)c3ccccc32)cc1`, the growth is 78.5%. The result for `Cn1cc(-c2nonc2-c2cn(C)c3ccc(F)cc23)c2cc(F)ccc21` reads 52.2%. Regarding `O=[N+]([O-])c1ccc(Nc2nc(NCCN3CCOCC3)ncc2[N+](=O)[O-])cc1`, the growth was 87.8%. Under `Cn1cc(C(=O)c2nc(-c3c[nH]c4ccc(F)cc34)no2)c2cc(F)ccc21` stands 91.3%; under `O=c1c2c3c(sc2nc(N/N=C/c2cn(-c4ccccc4)nc2-c2ccc(Cl)cc2)n1Cc1ccccc1)CCCC3`, 94.2%. Under `CCOC(=O)c1c(CN2CCN(C)CC2)nc2ccc(Cl)cc2c1-c1ccccc1` stands 61%.

Values taken from PubChem BioAssay (NCI).
